Experimental findings from PubChem BioAssay AID1362 (SRMLSC, 2008) are described below.

This assay in a line: growth inhibition of WT strain, primary screen, mitochondrial fusion inhibitor project, WT and mutant strains, chemical genetic (AID 1362). The following applies: mitochondrial fusion phenotypic screen, at 10 µM.
The mark [1] stands for this setting: WT strain, growth inhibition, stronger effect = higher value.

Among all 190,000 compounds or so, about 4,000 (2.1%) were called active. Rule as the data show it: active = inhibition above about 58%; inactive = the rest, inconclusive results apart; tested in S. cerevisiae. The sample as a whole holds a higher share of actives than the screen did.

Turning to `O=C(O)CCC(=O)N(Cc1ccco1)c1nc(-c2ccccc2)cs1`, the inhibition by setting is: under setting [1], -21.3% (inactive); (mutant strain inhibition) 4.1%.
On the same counts, the results for `CC(C)N(Cc1ccccc1)C(=O)COC(=O)c1cnccn1` are -8.68% (inactive) and -4.78%.
In the same order, the values of `O=S1(=O)CCC(NC(=S)SCc2ccccc2Br)C1` (centres undefined) are -2.13% (inactive) and 13.4%.
On the same counts, the results for `COc1ccc(C2CC(c3cccs3)=NN2c2ccc(F)cc2)cc1OC` (centres undefined) are 30.3% (inactive) and 11.7%.
Take `CCOC(=O)c1c(C)[nH]c2c1-c1ccccc1C(=O)C2=O`: the inhibition was 46.9% (inactive) under setting [1] and 15% (mutant strain inhibition).
On the same counts, the results for `COc1ccc(OC)c(NC(=O)CN2CCN(C(=O)c3ccco3)CC2)c1` are -14.9% (inactive) and -24.9%.
In the same order, the values of `Cc1cc(C)cc(NC(=S)NCc2ccc(F)cc2)c1` are 42.3% (inactive) and 3.44%.
In the case of `Cc1ccc(S(=O)(=O)N(C)CC(=O)OCC(=O)N2CC(=O)Nc3ccccc32)cc1`, the inhibition is -2.48% (inactive) under setting [1] and -6.41% (mutant strain inhibition).
In the same order, the values of `Cc1cc(-c2nnc(CCC(=O)NC(c3ccccc3)c3ccccc3)o2)no1` are 7.01% (inactive) and 6.86%.
On the same counts, the results for `O=C(NCCCN1CCOCC1)c1ccccc1NS(=O)(=O)c1ccc(F)cc1` are -8.48% (inactive) and 6.56%.
For the compound `Cc1nn(CC(=O)NCc2ccccn2)c(C)c1[N+](=O)[O-]`, the inhibition is, setting by setting: under setting [1], -4.5% (inactive); (mutant strain inhibition) 4.36%.
On the same counts, the results for `CSc1cccc(NC(=S)N(Cc2ccccc2)Cc2ccccn2)c1` are 65.9% (active) and 28.6%.
Turning to `CC(NC(=S)Nc1ccc(OC(F)F)cc1)c1ccc(F)cc1` (centres undefined), the inhibition by setting is: under setting [1], 42.7% (inactive); (mutant strain inhibition) -13.6%.
In the same order, the values of `COc1ccccc1C(=O)N1CC2(C)CC1CC(C)(C)C2` (centres undefined) are 18.6% (inactive) and 10.1%.
In the same order, the values of `CCc1ccccc1NC(=O)/C(=C/c1ccccc1)c1ccccc1` are 64.8% (active) and 9.35%.
Consider `Cc1ccc(NC(=S)N(CCN2CCCCC2)Cc2ccco2)cc1C`, for which the inhibition reads like this: under setting [1], 8.12% (inactive); (mutant strain inhibition) 24.1%.
`S=C(NCCc1ccccc1)NCC1CCCO1` (centres undefined): the inhibition is, setting by setting: under setting [1], -1.69% (inactive); (mutant strain inhibition) 7.51%.
In the same order, the values of `COC(=O)Cc1nc2ccccc2[nH]1` are 16.6% (inactive) and 14%.
As for `CCOCCCNC(=S)N1CCC(NC(=O)C2CCCCC2)CC1`, the inhibition under setting [1] was 6.14% (inactive) and the inhibition (mutant strain inhibition) stood at 2.16%.
In the same order, the values of `COc1ccc(OC)c(Cc2nnc(CCC(=O)NC3CCCC3)o2)c1` are -6.11% (inactive) and 1.25%.
`CCC(C(=O)Nc1ccc2c(c1)OCCO2)c1ccccc1` (centres undefined): the inhibition was -3.34% (inactive) under setting [1] and -11.8% (mutant strain inhibition).
On the same counts, the results for `Cc1cccc(/C=N/NC(=O)CNc2cccc3ccccc23)n1` are 18.4% (inactive) and 3.37%.
As to `CC(C)c1ccc(Nc2nnc(SCC(=O)c3nnc(-c4ccccc4)o3)s2)cc1`, the inhibition runs as follows: under setting [1], 70.5% (active); (mutant strain inhibition) 55.7%.
On the same counts, the results for `CCOc1ccc(/C=C(/NC(=O)c2ccccc2)C(=O)NCCC(=O)O)cc1` are -9.33% (inactive) and 4.17%.
On the same counts, the results for `CN(C)CC(O)COc1ccc(C(C)(C)c2ccc(OCC(O)CN(C)C)cc2)cc1` (centres undefined) are -19.2% (inactive) and -3.67%.
In the same order, the values of `Cc1ccc(Nc2c(F)c(F)c(F)c(F)c2C(=O)O)c(C)c1` are -0.48% (inactive) and -18%.
Take `CCOC(=O)c1cnc(-n2nc(C)cc2C)nc1NNc1cc(C)nc(-c2ccccc2)n1`: the inhibition by setting is: under setting [1], 62.1% (active); (mutant strain inhibition) -11.2%.
Consider `CC1CCN(CCC(=O)Nc2ccccc2)CC1`, for which the inhibition is -7.63% (inactive) under setting [1] and -10% (mutant strain inhibition).
With `COc1ccc(Br)cc1/C=N/NC(=O)c1cccc(S(=O)(=O)N2CCOCC2)c1`, the inhibition runs as follows: under setting [1], 1.71% (inactive); (mutant strain inhibition) -16.2%.
In the same order, the values of `C=CCn1c(SCc2nnc(-c3ccccc3)o2)nnc1C(O)c1ccccc1` (centres undefined) are -11.7% (inactive) and -5.65%.
In the same order, the values of `CC(C)Oc1ccc(Cc2n[nH]c(=S)n2Cc2ccccc2)cc1Cl` are 66.9% (active) and 17.8%.
On the same counts, the results for `CCN1CN(Cc2ccccc2)CNC1=S` are 1.7% (inactive) and 0.04%.
With `OC(COc1ccc2ccccc2c1)Cn1cncn1` (centres undefined), the inhibition is 4.91% (inactive) under setting [1] and -2.41% (mutant strain inhibition).
In the same order, the values of `CCNC(=S)NNC(=O)C1CCN(Cc2ccccc2)CC1` are 2.38% (inactive) and -10.7%.
Consider `Cc1c(Cl)cccc1NC(=O)CC1SC(=NCC2CCCO2)NC1=O` (centres undefined), for which the inhibition is -15.1% (inactive) under setting [1] and 19% (mutant strain inhibition).
In the same order, the values of `CCCCc1nc(NCCN)c(C#N)c2c1CSC(C)(C)C2` are 85.3% (active) and 31.7%.
On the same counts, the results for `Cc1ccc(CNC(=O)CN2CCN(Cc3ccc(Cl)cc3)C2=O)cc1` are 4.82% (inactive) and -0.06%.
On the same counts, the results for `Cc1ccc(-c2nnn(CC(=O)N(Cc3ccco3)C(C(=O)NC(C)(C)C)c3ccncc3)n2)o1` (centres undefined) are -1.04% (inactive) and -4.44%.
On to `O=C(O)Cc1ccc(NCc2ccccc2Cl)cc1`, for which the inhibition is 2.97% (inactive) under setting [1] and -2.38% (mutant strain inhibition).
As to `Cc1csc(Nc2ccc(Cl)cc2)[n+]1-c1ccc(Cl)cc1`, the inhibition is, setting by setting: under setting [1], 78.4% (active); (mutant strain inhibition) 70%.
In the same order, the values of `COc1ccc2c(c1)CCc1c(C(=O)N3CCCC3)noc1-2` are -10.3% (inactive) and -6.91%.
In the same order, the values of `Nc1cc(C(F)(F)F)ccc1N1CCOCC1` are -6.55% (inactive) and -2.84%.

What is called inhibition is the drop in the measured response relative to a control, in per cent.
